The record followed here is PubChem BioAssay.

Experiment [1] is described as follows: Her2 expression decrease, cell viability multiplex – SKBR3 breast tumor cells, AlphaScreen, ATP viability, primary screen (AID 461;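 active = Her2 level under about 52% in both replicate screens, with viability over 70% of control, limit read from the data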;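 as to Her2 level: lower value means less Her2 protein in the cells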;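 as to viability: percent of carrier control wells set as 100% viability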). The following applies: SKBR3 Her2 protein level, 18-24 h, measured here: SKBR3 viability, ATP luminescence, at 10 µM.
Experiment [2] has as its target Receptor tyrosine-protein kinase erbB-2 (Homo sapiens) (UniProt P04626). The description is as above. The conditions noted are these: 18-24 h, at 10 µM, stronger effect = lower value.
Experiment [3] can be described thus: reduced viability of SK-BR-3 breast cancer cells – cell-based, 24 h, human, pilot screen (AID 572;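 active = viability at or below 10% of carrier control in both of two separate runs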;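 also: compound exposure lasted between 18 and 24 h rather than exactly 24 h; 100% = carrier-treated control wells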). The conditions noted are these: SK-BR-3 viability, CellTiter-Glo luminescence, at 10 µM, stronger effect = lower value.
Experiment [4] can be described thus: HUVEC growth inhibition – cell-based, human, primary screen (AID 575;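 active = viability at or below 30% in both replicate assays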;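 also: 100% = median of untreated cell wells with 0.1% DMSO on each plate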). The conditions noted are these: HUVEC proliferation, CellTiter-Glo luminescence, 72 h; at 10 µM; stronger effect = lower value.
The nature of experiment [5]: H69AR cell proliferation blockers – human, duplicate replicates, primary screen (AID 580;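 active = viability at or under a set limit in both replicates, limit being median viability minus 3 SD, cut at about 48% in these data, passing the limit was not always enough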;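 also: 100% = mean luminescence of untreated wells and 0% = no signal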). The conditions noted are these: H69AR lung tumor cells viability, ATP luminescence, 72 h; at 10 µM; stronger effect = lower value.
Experiment [6] can be described thus: MRP1 drug-resistance reversers in H69AR cells – cell-based, doxorubicin co-treatment, pilot screen (AID 601;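 active = viability loss from added drug above about 55%, and viability with drug at most 40%, in both replicates, limit read from the data, passing the limit was not always enough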). The following applies: CellTiter-Glo, 72 h, at 10 µM; for differential viability (reversal): stronger effect = higher value.
A short description of experiment [7]: yeast transport mutant growth inhibition pilot in 384-well plates, post-Golgi transport modulator project (AID 636; in the data active = inhibition above about 31%). The following applies: absorbance 615 nm, about 18 h, stronger effect = higher value.
Experiment [8] in a line: growth suppression of yeast trafficking mutant, preliminary HTS, modulators of trafficking downstream of Golgi apparatus project, 1536-format plate, OD 615 nm (AID 637). The following applies: yeast transport mutant growth, absorbance 615 nm, 18 h; stronger effect = higher value.
A short description of experiment [9]: S. cerevisiae growth inhibition in permissive medium (OD615), pilot counter-assay for S. cerevisiae lifespan shortening project, permissive growth control (AID 705;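 active = growth inhibition above 25% in both replicates, a cutoff set 3 SD above the mean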). The following applies: OD615, 24 h, at 10 µM, stronger effect = higher value.
The nature of experiment [10]: S. cerevisiae growth inhibition in restrictive medium, OD615, pilot screen, restrictive growth control, yeast lifespan reduction project (AID 706;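 active = growth inhibition above a set limit, 3 SD over mean compound inhibition, in both replicates, cut at about 43% in these data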;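 also: modified DeaD lifespan yeast strain shifted to restrictive glucose medium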). The following applies: OD615, 48 h, at 10 µM, stronger effect = higher value.
A short description of experiment [11]: doxorubicin toxicity protection in MRP-1 cells – H69AR cells, CellTiter-Glo, duplicate, MRP-1 activator project, pilot screen (AID 807;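 active = viability increase at or above a cutoff of the median across tested compounds plus 3 SD, cut at about 8.5% in these data, passing the limit was not always enough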;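 also: compound pretreatment 18-22 h then 72 h combined with doxorubicin; 0% = doxorubicin alone and 100% = vehicle without doxorubicin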). The conditions noted are these: H69AR viability with doxorubicin, CellTiter-Glo luminescence; at 10 µM; stronger effect = higher value.
The nature of experiment [12]: viability of HCT116 without oncogenic beta-catenin – human colon tumor cells, pilot screen (AID 823;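 active = cell viability at or below a set limit in both duplicate runs, the limit being the all-compound median minus 4 SD, cut at about 23% in these data, passing the limit was not always enough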;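 also: 0% = wells killed by 20 µM Hyamine and 100% = untreated DMSO cell wells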). The conditions noted are these: HCT116 beta-catenin knockout viability, CellTiter-Glo, 60 h; at 10 µM; stronger effect = lower value.
Experiment [13] is described as follows: viability of PTEN-null HCT116 cells – cell-based, HCT116 clonal line, CellTiter-Glo, pilot screen (AID 824;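 active = viability at or below 27.92% in each of two runs, the all-compound median minus 4 SD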;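 also: 0% = 20 µM Hyamine control and 100% = vehicle cell control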). The following applies: HCT116 PTEN-deleted viability, 60 h, at 10 µM, stronger effect = lower value.
Experiment [14] in a line: RAM pathway blockade in budding yeast – dse1pr::URA3 reporter, 5-FOA selection, pilot screen (AID 869;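 active = inhibition over a set limit, the all-compound mean plus 3 SD, in both replicate runs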;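 also: 0% = DMSO wells with no growth and 100% = 10 µM 1-NA-PP1 with full growth; RAM network block rescues cells from 5-FOA so hits raise OD615 growth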). The conditions noted are these: S. cerevisiae dse1pr::URA3 5-FOA growth, OD615, 2 d; at 10 µM; stronger effect = higher value; strain carries analog-sensitive mutant Cbk1 kinase.
A short description of experiment [15]: RAM signaling pathway blockade in yeast – S. cerevisiae, Pdr1DBD-CYC8 efflux-inhibited sensitized strain, primary screen (AID 1298;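 active = RAM network inhibition above 8.4% in each of two replicates, 3 SD over the compound average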;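 also: 0% = DMSO untreated cells without growth and 100% = 10 µM 1-NA-PP1 full growth; higher means more yeast growth rescued from 5-FOA killing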). The conditions noted are these: S. cerevisiae cbk1-as DSE1-URA3 strain, 5-FOA growth OD615, 2 d; at 50 µM; stronger effect = higher value.
Where [16] appears, read: H69AR cells + 2 uM doxorubicin, measured here: viability with 2 uM doxorubicin, stronger effect = lower value.
The mark [17] stands for this setting: H69AR cells, compound alone cytotoxicity.

SMILES strings stand for the structures. Inconclusive results are not listed. Activity calls are given as the source filed them. Rule as the data show it, unless noted: active = inhibition above about 30%; inactive = the rest.

Sequence of Receptor tyrosine-protein kinase erbB-2 (Homo sapiens) (P04626 whole entry, looked up): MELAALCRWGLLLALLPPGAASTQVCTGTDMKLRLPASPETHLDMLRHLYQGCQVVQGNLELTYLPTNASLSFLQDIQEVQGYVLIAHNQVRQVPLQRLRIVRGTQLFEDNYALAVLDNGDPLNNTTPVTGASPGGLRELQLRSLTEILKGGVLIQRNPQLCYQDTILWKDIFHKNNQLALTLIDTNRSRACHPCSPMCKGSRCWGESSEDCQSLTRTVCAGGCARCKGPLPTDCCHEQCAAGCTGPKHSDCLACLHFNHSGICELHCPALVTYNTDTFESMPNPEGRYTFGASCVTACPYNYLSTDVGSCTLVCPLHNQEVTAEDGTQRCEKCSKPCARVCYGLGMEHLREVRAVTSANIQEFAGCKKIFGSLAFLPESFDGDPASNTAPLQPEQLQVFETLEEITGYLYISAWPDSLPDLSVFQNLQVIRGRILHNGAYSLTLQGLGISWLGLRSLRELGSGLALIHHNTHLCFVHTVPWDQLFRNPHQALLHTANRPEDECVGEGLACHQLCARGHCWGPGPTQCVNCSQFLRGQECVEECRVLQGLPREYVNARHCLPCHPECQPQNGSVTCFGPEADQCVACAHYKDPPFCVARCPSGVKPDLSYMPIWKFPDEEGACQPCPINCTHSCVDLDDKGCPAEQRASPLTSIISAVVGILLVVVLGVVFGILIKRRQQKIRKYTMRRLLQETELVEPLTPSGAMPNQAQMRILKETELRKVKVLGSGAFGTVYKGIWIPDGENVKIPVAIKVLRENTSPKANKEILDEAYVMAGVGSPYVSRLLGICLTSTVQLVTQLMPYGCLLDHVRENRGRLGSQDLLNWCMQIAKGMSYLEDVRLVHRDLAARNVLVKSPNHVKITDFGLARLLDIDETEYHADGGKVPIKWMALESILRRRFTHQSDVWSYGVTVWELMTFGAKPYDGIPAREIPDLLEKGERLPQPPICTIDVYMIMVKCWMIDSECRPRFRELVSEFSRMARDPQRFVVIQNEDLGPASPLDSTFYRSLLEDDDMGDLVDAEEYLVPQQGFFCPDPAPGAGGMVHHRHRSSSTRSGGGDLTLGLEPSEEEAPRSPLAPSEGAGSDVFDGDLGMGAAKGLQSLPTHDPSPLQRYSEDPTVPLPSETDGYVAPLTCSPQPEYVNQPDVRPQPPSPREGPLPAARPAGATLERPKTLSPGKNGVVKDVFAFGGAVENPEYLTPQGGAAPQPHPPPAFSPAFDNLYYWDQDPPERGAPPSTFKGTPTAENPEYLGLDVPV

For `CCOCCn1c(CN2CCN(CC)CC2)nc2c1c(=O)n(C)c(=O)n2C`, the viability in experiment [1] was 121%; in [3], 121% (inactive); in [4], 94.2% (inactive); in experiment [5], 91.8% (inactive); in experiment [6] (setting [16]), 87.1%; in experiment [6] (setting [17]), 91.8%. Also, the viability in [12] was 103% (inactive); in experiment [13], 97.6% (inactive). Also, the Her2 level in [2] is 109% (inactive). For the same compound, the differential viability (reversal) in [6] (H69AR cells + 2 uM doxorubicin) is 4.7% (inactive). Also, the inhibition is -1.6% (inactive) in experiment [7], -4.33% (inactive) in experiment [8] and 1.31% (inactive) in [14]. Moreover, the growth inhibition in experiment [9] is 5.99% (inactive); in [10], 1.91% (inactive). Moreover, the viability increase in [11] is -1.7% (inactive). Moreover, the RAM network inhibition in [15] is -1.34% (inactive).
`Cc1ccc(C)c2[nH]c(=O)c(CCNC(=O)CC(C)(C)C)cc12`: the viability was 88% in experiment [1]; 88% (inactive) in experiment [3]; 103% (inactive) in experiment [4]; 90.9% (inactive) in experiment [5]; 69.7% in experiment [6] (setting [16]); 90.9% in experiment [6] (setting [17]). Besides, the viability in [12] was 104% (inactive); in experiment [13] it was 92.6% (inactive). The Her2 level in experiment [2] is 105% (inactive). For the same compound, the differential viability (reversal) in [6] (H69AR cells + 2 uM doxorubicin) was 21.2% (inactive). The inhibition was -4.27% (inactive) in experiment [7], -4.5% (inactive) in experiment [8] and 1.04% (inactive) in [14]. Moreover, the results for the growth inhibition in [9] and in [10] were -4.09% (inactive) and -11.6% (inactive), respectively. For the same compound, the viability increase in [11] was 1.59% (inactive). In addition, in experiment [15], the RAM network inhibition was 4.85% (inactive).
Turning to `O=C(C(Cc1ccccc1)n1cccc1)N1CCCCCC1` (stereo not given), the viability in experiment [1] was 99%; in experiment [3], 99% (inactive); in experiment [4] it was 87.6% (inactive); in experiment [5], 95.6% (inactive); in [6] (setting [16]), 84.4%; in experiment [6] (setting [17]), 95.6%. Further, the viability in experiment [12] was 95.3% (inactive); in experiment [13] it was 88% (inactive). Further, the Her2 level in experiment [2] was 102% (inactive). For the same compound, in experiment [6] (H69AR cells + 2 uM doxorubicin), the differential viability (reversal) is 11.2% (inactive). For the same compound, the inhibition in [7] was -0.13% (inactive); in experiment [8], -6.89% (inactive); in experiment [14] it was 1.68% (inactive). In addition, the growth inhibition was -11.2% (inactive) in experiment [9] and -7.42% (inactive) in experiment [10]. For the same compound, the viability increase in experiment [11] is -2.42% (inactive). For the same compound, the RAM network inhibition in experiment [15] is 2.67% (inactive).
For the compound `COc1ccccc1CNC(=O)C1CCCN(S(=O)(=O)c2cccc3cccnc23)C1` (stereo not given), the viability in experiment [1] is 92.5%; in [3], 92.5% (inactive); in [4], 111% (inactive); in experiment [5], 92% (inactive); in experiment [6] (setting [16]), 92.3%; in experiment [6] (setting [17]), 92%. The viability in [12] is 90.6% (inactive); in [13] it was 91.6% (inactive). Further, the Her2 level in experiment [2] was 98.5% (inactive). Also, the differential viability (reversal) in experiment [6] (H69AR cells + 2 uM doxorubicin) is -0.39% (inactive). Moreover, the values for the inhibition in experiment [7], in [8] and in [14] were -4.53% (inactive), -2.17% (inactive) and 3.08% (inactive), respectively. Also, the results for the growth inhibition in experiment [9] and in experiment [10] were -5.17% (inactive) and -12.7% (inactive), respectively. In addition, the viability increase in experiment [11] is -3.42% (inactive). Moreover, in experiment [15], the RAM network inhibition is 6.37% (inactive).
`COC(=O)C(C)Sc1nc2c(c(=O)n1-c1ccccc1)SCC2` (stereo not given): the viability is 102% in experiment [1]; 102% (inactive) in [3]; 84.3% (inactive) in experiment [4]; 94.9% (inactive) in experiment [5]; 107% in experiment [6] (setting [16]); 94.9% in experiment [6] (setting [17]). In addition, the viability in experiment [12] was 87.1% (inactive); in [13], 90.8% (inactive). The Her2 level in experiment [2] is 77.5% (inactive). Also, in experiment [6] (H69AR cells + 2 uM doxorubicin), the differential viability (reversal) was -12.1% (inactive). Moreover, the values for the inhibition in experiment [7], in experiment [8] and in experiment [14] were -6.99% (inactive), -4.44% (inactive) and 1.94% (inactive), respectively. Besides, the growth inhibition in [9] was -12.1% (inactive); in experiment [10], -4.13% (inactive). Further, the viability increase in [11] is -1.78% (inactive). In experiment [15], the RAM network inhibition is 4.56% (inactive).
